In PubChem BioAssay (NCI):
About 79,000 compounds went through this panel and 15% of them were active in at least one assay; those are over-represented in the sample as a whole. Activity calls are given as the source filed them. Cut-off read from the data, not from the text of the source: active = growth inhibition above about 70%; inactive = the rest.

Tests used:
[1] = NCI Yeast Anticancer Drug Screen. Data for the rad50 strain (AID 155);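 note: 0% = growth of vehicle-only cultures of the same strain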; settings: S. cerevisiae rad50 strain growth inhibition; at 50.0 µM; active compounds read high
Method in brief: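 Readout: growth inhibition relative to vehicle-treated cultures. Compound exposure was carried out in a genetically defined yeast strain deficient in DNA damage repair.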

[2] = NCI Yeast Anticancer Drug Screen. Data for the mec2-1 strain (AID 157); settings: S. cerevisiae mec2-1 strain, at 50.0 µM, active compounds read high
Method in brief: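 Readout is yeast growth inhibition, normalised to vehicle-treated controls, in the mec2-1 strain exposed to compound.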

[3] = NCI Yeast Anticancer Drug Screen. Data for the sgs1 mgt1 strain (AID 161);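 note: 0% = growth of cultures given vehicle only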; settings: S. cerevisiae sgs1 mgt1 strain, at 50.0 µM, active compounds read high
Method in brief: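 Percent growth inhibition was derived by comparing compound-exposed mutant yeast with vehicle-exposed cultures. The strain carries alterations in DNA damage repair.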

[4] = NCI Yeast Anticancer Drug Screen. Data for the cln2 rad14 strain (AID 165);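 note: 0% = growth equal to vehicle treated cultures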; settings: S. cerevisiae cln2 rad14 strain, at 50.0 µM, active compounds read high
Method in brief: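 Relative to vehicle controls, growth inhibition of compound-treated cln2 rad14 yeast was recorded.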

[5] = NCI Yeast Anticancer Drug Screen. Data for the bub3 strain (AID 167); settings: S. cerevisiae bub3 mutant strain, at 50.0 µM, active compounds read high
Method in brief: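 Readout: yeast growth inhibition, expressed relative to vehicle-only wells. The test organism is a mutant strain from a panel with lesions in DNA repair or checkpoint genes.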

[6] = NCI Yeast Anticancer Drug Screen. Data for the mlh1 rad18 strain (AID 175); settings: S. cerevisiae mlh1 rad18 strain growth inhibition; at 50.0 µM; active compounds read high
Method in brief: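 Test agents were incubated with a yeast strain of defined genotype (DNA damage repair defect). Inhibition of growth was derived by comparison with vehicle-exposed cultures.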

Measured: growth inhibition

COC(=O)CCc1ccc(NP(=O)(Oc2ccccc2)N(CCCl)CCCl)cc1 (stereo not given)
inactive: [1] 13.3% | [2] 20.2% | [3] 23.4% | [4] 35.8% | [5] 12.2% | [6] -8.55%

N#CCN(CC#N)[N+](=O)[O-]
inactive: [1] 6.8% | [2] -4.95% | [3] -14.2% | [4] -6% | [5] -26.3% | [6] 0.4%

C[N+]1(C)CCCC1c1cccnc1 (stereo not given)
inactive: [1] 42.8% | [2] 7.35% | [3] -2.45% | [4] -15.2% | [5] 14.4% | [6] 29.9%

CC1OC(=O)C(C(C)C)NC(=O)C(C(C)C)OC(=O)C(C(C)C)NC(=O)C(C)OC(=O)C(C(C)C)NC(=O)C(C(C)C)OC(=O)C(C(C)C)NC(=O)C(C)OC(=O)C(C(C)C)NC(=O)C(C(C)C)OC(=O)C(C(C)C)NC1=O (stereo not given)
inactive: [1] 31.9% | [2] 38.8% | [3] 45.9% | [4] 25.1% | [5] 16.8% | [6] 42.5%

CCCCCC[n+]1noc(N)c1-c1ccc(-c2c(N)on[n+]2CCCCCC)cc1
inactive: [1] 17.6% | [2] -1.35% | [3] 26.1% | [4] 21.8% | [5] 16.2% | [6] 18.5%

OC1CCN(C2(c3ccccc3)CCCCC2)CC1
inactive: [1] -13.9% | [2] 1.45% | [3] -1.85% | [4] -4.25% | [5] -6.1% | [6] 0.15%

[Cl][Ni][Cl].[NH-]CCN1CC1.[NH-]CCN1CC1
inactive: [1] -9.75% | [2] 19.4% | [3] 19.4% | [4] -26.4% | [5] -4.55% | [6] -5.75%

Cc1cc(N)ccc1N
inactive: [1] 7.15% | [2] 11.2% | [3] 14.2% | [4] 4.25% | [5] -6% | [6] -2.9%

CCC(/C=N/N=C(N)N)=N\N=C(N)N
inactive: [1] 8.4% | [2] -2.6% | [3] -0.75% | [4] -18.4% | [5] 19.9% | [6] -10.3%

CC(Cl)CNC1CCCCC1 (stereo not given)
inactive: [1] 6% | [2] -3.5% | [3] -8.95% | [4] -10.6% | [5] -0.95% | [6] -0.9%

CN(C)CCNC(=O)c1cc([N+](=O)[O-])cc2c1Oc1ccccc1O2
inactive: [1] -7.05% | [2] -12.6% | [3] -7.35% | [4] 16.9% | [5] -7.2% | [6] -7.3%

C1CCNCC1.COc1ccccc1C(=O)[CH-]C(=O)C(F)(F)F.COc1ccccc1C(=O)[CH-]C(=O)C(F)(F)F.COc1ccccc1C(=O)[CH-]C(=O)C(F)(F)F.COc1ccccc1C(=O)[CH-]C(=O)C(F)(F)F.[Eu+3]
inactive: [1] 56.3% | [2] 48.5% | [3] 48.9% | [4] 34.1% | [5] 29.8% | [6] 64.5%

CN(C)C(=O)NC(O)C(Cl)(Cl)Cl (stereo not given)
inactive: [1] -20.4% | [2] -8.35% | [3] -5.45% | [4] -21.1% | [5] -4.25% | [6] 19.1%

CC1=CC2=C(C)C3(CC3)[C@@](C)(O)C(=O)C2=C1
inactive: [1] 45.5% | [2] 14.3% | [3] 55.8% | [4] 23.9% | [5] 26.9% | [6] -15.2%

CN(C)C(=O)Sc1ccc(S(=O)(=O)F)cc1[N+](=O)[O-]
inactive: [1] 65.5% | [2] 36.9% | [4] 42.5% | [5] 34.4% | [6] 34.6%
active: [3] 76.7%

CC1(C)C(=O)CC[C@@]2(C)C1=CC[C@@H]1[C@@H]2CC[C@@]2(C)[C@H]1CC[C@]2(C)O
inactive: [1] 5.75% | [2] -14.8% | [3] 11.6% | [4] -21% | [5] 3.8% | [6] 7.05%

Nc1cccnc1
inactive: [1] -29.1% | [2] -35.5% | [3] 23.8% | [4] -1.55% | [5] -23.6% | [6] -5.65%

CCOS(=O)(=O)c1ccc(C)cc1
inactive: [1] 13.8% | [2] 8.25% | [3] 3.35% | [4] -0.95% | [5] 8.45% | [6] -5.2%

FC1(F)[Se]C2C3CCC(C3)C2C1(F)F (stereo not given)
inactive: [1] -30.9% | [2] -11.6% | [3] -3.6% | [4] -16.1% | [5] -0.15% | [6] -40.7%

CCC(C)(C)C(=O)Nc1cccc(OC(=O)NC)c1
inactive: [1] 2.1% | [2] -9.1% | [3] 9.85% | [4] -3.35% | [5] 13.2% | [6] -16.9%
